Assay outcomes: PubChem, The Scripps Research Institute Molecular Screening Center
PAFAH1B3 inh: blocks human PAF acetylhydrolase 1B catalytic subunit 3 | actives 0.28% (n = 340,000) | recombinant PAFAH1B3, FP-rhodamine probe, fluorescence polarization | Q15102 | inhibition, % at 3.39 µM | AID 492972;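 active means inhibition above the screen-wide average of all tested compounds plus 3 SD, cut at about 25% in these data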;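 further: 0% = enzyme with DMSO only and 100% = wells lacking PAFAH1B3 protein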
Target sequence (Q15102 whole entry, looked up): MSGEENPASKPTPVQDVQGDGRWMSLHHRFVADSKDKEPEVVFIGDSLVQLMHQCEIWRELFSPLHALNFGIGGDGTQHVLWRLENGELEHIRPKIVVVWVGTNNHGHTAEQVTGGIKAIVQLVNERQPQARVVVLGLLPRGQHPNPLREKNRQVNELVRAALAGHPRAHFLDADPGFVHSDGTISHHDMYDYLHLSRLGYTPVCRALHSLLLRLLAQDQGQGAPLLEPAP
PAFAH1B2 inh: inhibitors of human PAFAH1B2. P68402. recombinant PAFAH1B2, FP-rhodamine activity probe, fluorescence polarization. inhibition, % at 3.39 µM. actives 1.2% (n = 340,000). AID 492953;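 active means inhibition above the mean of all tested compounds plus 3 SD, cut at about 24% in these data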;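 further: 0% = enzyme with DMSO and 100% = wells lacking PAFAH1B2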
PP5 primary: PP5 (human) phosphatase inhibition | purified PP5c, OMFP substrate fluorescence | inhibition, % at 6.7 µM | AID 1987 | actives 0.18% (n = 320,000) | P53041;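 active means inhibition above the campaign's mean inhibition across all tested compounds plus 3 SD, cut at about 9.5% in these data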;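 further: 0% = DMSO only and 100% = 100 µM cantharidin control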
PP1 counter: counter-screen for PP5 inhibitors: inhibitors of human PP1-alpha; P62136; purified PP1alpha, OMFP fluorescence; inhibition, % at 6.7 µM; actives 0.9% (n = 320,000); AID 2235;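 active means inhibition above the mean inhibition of all tested compounds plus 3 SD, computed separately for each screening campaign, cut at about 15% in these data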
Target sequence (P62136 whole entry, looked up): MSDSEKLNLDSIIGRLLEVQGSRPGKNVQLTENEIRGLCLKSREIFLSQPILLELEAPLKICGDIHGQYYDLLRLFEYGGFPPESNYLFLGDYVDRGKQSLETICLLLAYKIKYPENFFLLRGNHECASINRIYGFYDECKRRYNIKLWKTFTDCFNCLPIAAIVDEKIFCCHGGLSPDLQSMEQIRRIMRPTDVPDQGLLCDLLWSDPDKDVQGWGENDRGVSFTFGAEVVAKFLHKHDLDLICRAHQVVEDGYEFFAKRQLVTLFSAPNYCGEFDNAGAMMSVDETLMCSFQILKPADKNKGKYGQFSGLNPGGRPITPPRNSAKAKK
pPAFAH inh: pPAFAH (human) enzyme inhibition. actives 1.5% (n = 330,000). recombinant pPAFAH, FP-rhodamine probe fluorescence polarization. inhibition, % at 3.39 µM. Q13093;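 active means inhibition above the mean inhibition across the screen plus 3 SD, cut at about 25% in these data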;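 further: inhibitors block binding of the rhodamine activity-based probe so polarization drops; 0% = enzyme with DMSO and 100% = wells lacking pPAFAH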
PAFAH2 FP inh: inhibitors of human PAFAH2. Q99487. recombinant PAFAH2, FP-rhodamine activity probe, fluorescence polarization. inhibition, % at 3.39 µM. actives 0.99% (n = 340,000). AID 492956;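 active means inhibition above the mean over all tested compounds plus 3 SD, cut at about 30% in these data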;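 further: inhibitors block probe labeling of enzyme so polarization drops; 0% = enzyme with DMSO and 100% = wells lacking PAFAH2 protein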
PAFAH1B3 confirm: PAFAH1B3 (human) inhibition, confirmed; recombinant PAFAH1B3, FP-Rh activity-based probe, fluorescence polarization; shares compounds with PAFAH1B3 inh; inhibition, % at 3.39 µM; AID 493032; actives 30% (n = 390);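 active means average inhibition over triplicate runs above the hit cutoff set in the earlier primary screen, cut at about 25% in these data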;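 further: 0% = enzyme with DMSO and 100% = wells lacking PAFAH1B3 protein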
* = called active by the depositor; · = no result given; ! = repeats disagree. Most compounds without a hit are left out; they make up all but 3.4% or so of the library.

SMILES | PAFAH1B3 inh | PAFAH1B2 inh | PP5 primary | PP1 counter | pPAFAH inh | PAFAH2 FP inh | PAFAH1B3 confirm
CCNC(=O)C(=O)N/N=C/c1cc([N+](=O)[O-])ccc1O | 4 | 4 | 0 | -1 | 4 | -2 | ·
Cc1cc(C)c[n+](C2=C([O-])c3ccccc3C(=O)/C2=N\S(=O)(=O)c2cccs2)c1 | 33* | 4 | 0 | -2 | 10 | 9 | 23
Cc1ccc(SC2=C(Sc3ccc(C)cc3)C(=O)c3ccccc3C2=O)cc1 | 38* | 21 | 1 | -1 | 8 | 16 | 35*
Cc1cnc(C(=O)OCc2nc3ccsc3c(=O)[nH]2)cn1 | 2 | -3 | -1 | 1 | 10 | 10 | ·
NNc1nccc(Nc2ccccc2C(=O)O)n1 | 28* | 18 | 3 | 3 | 9 | 25 | 12
CCOC(=O)C1Nc2ccc(C(F)(F)F)cc2C2c3ccccc3CC12 (stereo unspecified) | 0 | 3 | -7 | -1 | -7 | 2 | ·
COc1cc(Cl)c(NC2=CC(=O)C(=O)c3ccccc32)c(OC)c1 | 35* | 15 | 5 | -1 | 6 | 13 | 29*
O=C(CN1CCCc2ccccc21)N/N=C/c1c(O)ccc2ccccc12 | 31* | 13 | 4 | 10 | 12 | 22 | 14
CNCCCC12CCC(c3ccccc31)c1ccccc12 | 50*! | -1 | 2 | 1 | -1 | 2 | 7
C=CCc1cccc(/C=N/NC(=O)CNc2cccc3ccccc23)c1O | 26* | 9 | 3 | 5 | 16 | -30 | 17
Fc1ccc2nc(Nc3nc4cc5c(cc4s3)OCO5)sc2c1 | 43* | 23 | -1 | 8 | 24 | -32 | 44*
ON=C1c2ccccc2-c2ccccc21 | 35* | 2 | 4 | 2 | 1 | 2 | 28*
Cc1ccc(CN2CC(C(=O)N(CC(C)C)c3c(N)n(Cc4ccccc4)c(=O)[nH]c3=O)CC2=O)cc1 (stereo unspecified) | 9 | 2 | · | · | · | 1 | ·
CCOc1ccc(NC(=O)CCc2c(C)nn(-c3ccc(N4CCCCC4)nn3)c2C)cc1 | -4 | -1 | 4 | -1 | 5 | 4 | ·
Cc1ccc(C(=O)OCC(=O)Nc2sc3c(c2C#N)CCCCC3)cc1NC(=O)c1ccco1 | -11 | -9 | 3 | 4 | 0 | -8 | ·
Cc1ccc(NC2=CC(=O)C(=O)c3ccccc32)c(C)c1 | 40* | 6 | 6 | -1 | 3 | 5 | 17
CCCC(C(=O)NCC1CCCO1)N(Cc1ccco1)C(=O)CNS(=O)(=O)c1ccccc1 (stereo unspecified) | -3 | -3 | 3 | -1 | 1 | 3 | ·
Cc1oc2c(cc(NS(=O)(=O)c3ccc(Cl)cc3)c3ccccc32)c1C(=O)O | 9 | 11 | · | · | · | 11 | ·
c1cc2c3c(cccc3c1)NC(c1ccc3c(c1)OCO3)N2 | 28* | 13 | 2 | 1 | 0 | 14 | 10
CCOC(=O)c1cnc(-n2nc(C)cc2C)nc1Nc1ccc(OC)cc1 | -9 | 1 | 0 | 9 | 8 | -1 | ·
O=C(c1cc(-c2ccccc2)n[nH]1)N1CCc2c([nH]c3ccccc23)C1c1ccccn1 (stereo unspecified) | 7 | -1 | 8 | 1 | 1 | -1 | ·
Cc1cc(N/N=C/c2c(O)ccc3ccccc23)nc(-c2ccccc2O)n1 | 30* | 13 | 5 | -1 | 21 | 20 | 15
Cc1ccc(S(=O)(=O)NCc2ccc(C(=O)N3CCN(c4ccccn4)CC3)cc2)cc1 | -6 | -5 | 5 | -6 | 9 | 0 | ·
CCOc1ccc(/C=C2/SC(=S)N(CCC(=O)Nc3ccc(C(=O)O)cc3)C2=O)cc1 | 5 | 0 | 3 | -1 | 2 | -1 | ·
O=C(O)c1ccccc1Nc1ccc([N+](=O)[O-])cc1C(=O)O | 43* | 1 | 0 | -3 | 1 | 1 | 11
SMILES | PAFAH1B3 inh | PAFAH1B2 inh | PP5 primary | PP1 counter | pPAFAH inh | PAFAH2 FP inh | PAFAH1B3 confirm
COc1ccc([C@@H]2CC=C(C(=O)O)[C@H](c3ccc(C)cc3)N2S(=O)(=O)c2ccc(C)cc2)cc1OC | 6 | 12 | · | · | 7 | -1 | ·
Cc1cccc(C2Nc3cccc4cccc(c34)N2)c1 | 31* | 9 | 2 | 2 | 4 | 6 | 9
COCC(C)OC(=O)c1c(N)n(CC(C)C)c2nc3ccccc3nc12 (stereo unspecified) | 35* | 0 | 5 | -5 | 1 | -13 | 5
CC(=O)c1c(NCc2ccccc2)nc(=O)n(-c2ccccc2)c1C | 7 | 3 | 0 | -2 | -3 | 8 | ·
C/C(=N\NC(=O)c1cc(-c2cccc([N+](=O)[O-])c2)n[nH]1)c1ccccc1O | 26* | 6 | 1 | 12 | 19 | -5 | 14
CN(C)NC(=S)NC1CCS(=O)(=O)C1 (stereo unspecified) | -3 | 0 | 2 | -6 | -14 | -5 | ·
S=C(Nc1ccc2nsnc2c1)N1CCCCC1 | 51* | 12 | 4 | -3 | 1 | 15 | 9
CCCn1cnc2cc(NC(=O)c3cccs3)ccc21 | 4 | -1 | -11 | -10 | 2 | -3 | ·
CN(C(=O)c1cccc(NC(=O)Cc2cccc(NC(=O)C3CCCN(C(=O)C4CCC4)C3)c2)c1)C1CCC1 (stereo unspecified) | 8 | 4 | · | · | · | -6 | ·
O=C(OCC(=O)N1CCCCC1)c1ccccc1SCC(=O)N1CCCCC1 | 3 | 3 | 3 | -3 | 6 | 3 | ·
COc1cc(O)c(C(=O)CC(=O)c2ccncc2)c(OC)c1 | 7 | 9 | · | · | · | 16 | ·
O=C1C=C(Nc2ccc(F)cc2)c2ccccc2C1=O | 34* | 7 | 3 | 1 | 10 | 8 | 24
Clc1cccc2sc(N3CCOCC3)nc12 | 30* | 20 | 2 | 0 | 2 | -18 | 7
Cc1cc(C(=O)CSc2cccc[n+]2[O-])c(C)n1-c1ccccc1 | 3 | -3 | -2 | 0 | 1 | 11 | ·
CCN(c1cc(C)cc(C)c1)S(=O)(=O)c1nnc(NC(=O)C(C)(C)C)s1 | 7 | 8 | · | · | · | 5 | ·
COc1ccccc1NC1=C(N2CCCCC2)C(=O)c2ccccc2C1=O | 42* | 7 | 7 | 1 | -7 | 13 | 21
COc1ccc(/C=C2/SC(=S)N(CC(=O)O)C2=O)cc1OCc1ccc(Cl)cc1 | 2 | 12 | 3 | 6 | -2 | -2 | ·
Cc1cc2c(N=O)c(NO)ccc2[nH]1 | 44* | 21 | 3 | -2 | 10 | 9 | 35*
COc1ccc2c(c1)CC=C1C2CCC2(C)C(=O)C(=NO)CC12 (stereo unspecified) | 33* | 19 | · | · | · | 15 | 29*
O=[N+]([O-])c1ccc(N/N=C/c2ccccc2O)cc1 | 26* | 9 | 4 | 4 | 9 | 6 | 15
N#CC1(NC(=O)COC(=O)c2nc(Cl)ccc2Cl)CCCCC1 | 10 | 11 | 0 | -5 | 8 | 7 | ·
Cc1ccc(S(=O)(=O)N=Nc2c(O)[nH]c3ccccc23)cc1 | 8 | 7 | 1 | 0 | -3 | 4 | ·
C#CCN(C(=O)c1ccc(OC)c(OC2CCN(C(C)C)CC2)c1)C1CCCCC1 | 5 | 0 | · | · | · | 2 | ·
